# About 410 targets per protein were measured; listed, in parts, are those with the strongest signals and a random draw of the rest.
# B1: DC-ASGPR Long (Homo sapiens) (protein)
# chain: MTRTYENFQYLENKVKVQGFKNGPLPLQSLLQRLRSGPCHLLLSLGLGLLLLVIICVVGFQNSKFQRDLVTLRTDFSNFTSNTVAEIQALTSQGSSLEETIASLKAEVEGFKQERQAGVSELQEHTTQKAHLGHCPHCPSVCVPVHSEMLLRVQQLVQDLKKLTCQVATLNNNASTEGTCCPVNWVEHQDSCYWFSHSGMSWAEAEKYCQLKNAHLVVINSREEQNFVQKYLGSAYTWMGLSDPEGAWKWVDGTDYATGFQNWKPGQPDDWQGHGLGGGEDCAHFHPDGGWNDDVCQRPYHWVCEAGLGQTSQESH
# Experiments:
# Test in all cases: glycan array binding signal (z-score within array); higher = stronger binding
# Conditions in all cases: glycan notation: IUPAC condensed, linker removed
# [1] = molecular target: Fuc(a1-2)Gal(b1-3)GlcNAc(b1-2)Man(a1-3)[Fuc(a1-2)Gal(b1-3)GlcNAc(b1-2)Man(a1-6)]Man(b1-4)GlcNAc(b1-4)GlcNAc
# Outline: (§1)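 Arrays were curated from the Consortium for Functional Glycomics database, 3228 in total, and kept only where the protein sequence was available. Binding is expressed as a within-array Z-score. This score was averaged across arrays of the same protein sequence at different concentrations or buffers and across linkers, and negative values can be read as non-binding.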
# [2] = molecular target: Fuc(a1-2)Gal(b1-3)GlcNAc(b1-2)Man(a1-3)[Fuc(a1-2)Gal(b1-3)GlcNAc(b1-2)Man(a1-6)]Man(b1-4)GlcNAc(b1-4)[Fuc(a1-6)]GlcNAc
# Outline: as §1
# Fuc(a1-2)Gal(b1-4)GlcNAc = molecular target: Fuc(a1-2)Gal(b1-4)GlcNAc
# Outline: as §1
# [3] = molecular target: Fuc(a1-2)Gal3S(b1-4)GlcNAc
# Outline: as §1
# [4] = molecular target: Fuc(a1-2)[GalNAc(a1-3)]Gal(b1-4)GlcNAc(b1-3)Gal(b1-4)GlcNAc
# Outline: as §1
# [5] = molecular target: Fuc(a1-2)[GalNAc(a1-3)]Gal(b1-4)GlcNAc(b1-6)GalNAc
# Outline: as §1
# [6] = molecular target: Fuc(a1-2)[GalNAc(a1-4)]Gal(b1-4)GlcNAc
# Outline: as §1
# [7] = molecular target: Fuc(a1-2)[GalNAc(b1-3)]Gal
# Outline: as §1
# [8] = molecular target: Gal(a1-3)Gal(b1-3)GlcNAc(b1-6)GalNAc
# Outline: as §1
# [9] = molecular target: Gal(a1-3)Gal(b1-4)GlcNAc(b1-6)GalNAc
# Outline: as §1
# [10] = molecular target: Gal(a1-4)Gal(b1-3)GlcNAc(b1-2)Man(a1-3)[Gal(a1-4)Gal(b1-3)GlcNAc(b1-2)Man(a1-6)]Man(b1-4)GlcNAc(b1-4)GlcNAc
# Outline: as §1
# [11] = molecular target: Gal(a1-4)Gal(b1-4)GlcNAc(b1-3)Gal(b1-4)Glc
# Outline: as §1
# Gal(b1-3)GlcNAc(b1-2)Man = molecular target: Gal(b1-3)GlcNAc(b1-2)Man
# Outline: as §1
# [12] = molecular target: Gal(b1-3)GlcNAc(b1-2)Man(a1-3)[GlcNAc(b1-4)][Gal(b1-3)GlcNAc(b1-2)Man(a1-6)]Man(b1-4)GlcNAc(b1-4)GlcNAc
# Outline: as §1
# [13] = molecular target: Gal(b1-3)GlcNAc(b1-6)GalNAc
# Outline: as §1
# Gal3S(b1-4)Glc = molecular target: Gal3S(b1-4)Glc
# Outline: as §1
# [14] = molecular target: GalNAc(b1-3)Gal(a1-4)Gal(b1-4)GlcNAc
# Outline: as §1
# [15] = molecular target: GalNAc(b1-3)Gal(a1-6)Gal(b1-4)Glc
# Outline: as §1
# [16] = molecular target: GlcNAc(b1-2)Man(a1-3)[GlcNAc(b1-4)][GlcNAc(b1-2)Man(a1-6)]Man(b1-4)GlcNAc(b1-4)GlcNAc
# Outline: as §1
# [17] = molecular target: GlcNAc(b1-2)[GlcNAc(b1-6)]Man(a1-6)[GlcNAc(b1-2)Man(a1-3)]Man(b1-4)GlcNAc(b1-4)GlcNAc
# Outline: as §1
# [18] = molecular target: GlcNAc(b1-3)Gal(b1-4)GlcNAc
# Outline: as §1
# [19] = molecular target: GlcNAc(b1-3)Gal(b1-4)GlcNAc(b1-3)Gal(b1-4)GlcNAc(b1-3)Gal(b1-4)GlcNAc(b1-2)Man(a1-3)[GlcNAc(b1-3)Gal(b1-4)GlcNAc(b1-3)Gal(b1-4)GlcNAc(b1-3)Gal(b1-4)GlcNAc(b1-2)Man(a1-6)]Man(b1-4)GlcNAc(b1-4)[Fuc(a1-6)]GlcNAc
# Outline: as §1
# [20] = molecular target: GlcNAc(b1-3)Gal(b1-4)GlcNAc(b1-3)Gal(b1-4)GlcNAc(b1-3)Gal(b1-4)GlcNAc(b1-3)Gal(b1-4)GlcNAc(b1-2)Man(a1-3)[GlcNAc(b1-3)Gal(b1-4)GlcNAc(b1-3)Gal(b1-4)GlcNAc(b1-3)Gal(b1-4)GlcNAc(b1-3)Gal(b1-4)GlcNAc(b1-2)Man(a1-6)]Man(b1-4)GlcNAc(b1-4)GlcNAc
# Outline: as §1
# [21] = molecular target: GlcNAc(b1-3)Gal(b1-4)GlcNAc(b1-3)Gal(b1-4)GlcNAc(b1-3)Gal(b1-4)GlcNAc(b1-3)Gal(b1-4)GlcNAc(b1-2)Man(a1-3)[GlcNAc(b1-3)Gal(b1-4)GlcNAc(b1-3)Gal(b1-4)GlcNAc(b1-3)Gal(b1-4)GlcNAc(b1-3)Gal(b1-4)GlcNAc(b1-2)Man(a1-6)]Man(b1-4)GlcNAc(b1-4)[Fuc(a1-6)]GlcNAc
# Outline: as §1
# GlcNAc(b1-6)GalNAc = molecular target: GlcNAc(b1-6)GalNAc
# Outline: as §1
# Kdn(a2-3)Gal(b1-3)GlcNAc = molecular target: Kdn(a2-3)Gal(b1-3)GlcNAc
# Outline: as §1
# [22] = molecular target: Man(a1-2)Man(a1-3)[Man(a1-2)Man(a1-6)]Man(a1-6)[Man(a1-2)Man(a1-2)Man(a1-3)]Man(b1-4)GlcNAc(b1-4)GlcNAc
# Outline: as §1
# Neu5Ac(a2-3)Gal = molecular target: Neu5Ac(a2-3)Gal
# Outline: as §1
# [23] = molecular target: Neu5Ac(a2-3)Gal(b1-3)GlcNAc(b1-6)GalNAc
# Outline: as §1
# [24] = molecular target: Neu5Ac(a2-3)Gal(b1-3)[Fuc(a1-4)]GlcNAc(b1-3)Gal(b1-3)[Fuc(a1-4)]GlcNAc
# Outline: as §1
# [25] = molecular target: Neu5Ac(a2-3)Gal(b1-3)[Neu5Ac(a2-6)]GlcNAc(b1-3)[Fuc(a1-3)[Gal(b1-4)]GlcNAc(b1-6)]Gal(b1-4)Glc
# Outline: as §1
# Neu5Ac(a2-3)Gal(b1-4)Glc = molecular target: Neu5Ac(a2-3)Gal(b1-4)Glc
# Outline: as §1
# [26] = molecular target: Neu5Ac(a2-3)Gal(b1-4)[Fuc(a1-3)]GlcNAc(b1-3)GalNAc
# Outline: as §1
# [27] = molecular target: Neu5Ac(a2-6)Gal(b1-4)GlcNAc(b1-2)Man(a1-3)[Neu5Ac(a2-6)Gal(b1-4)GlcNAc(b1-2)Man(a1-6)]Man(b1-4)GlcNAc(b1-4)GlcNAc
# Outline: as §1
# [28] = molecular target: Neu5Ac(a2-6)Gal(b1-4)GlcNAc(b1-2)Man(a1-3)[Neu5Ac(a2-6)Gal(b1-4)GlcNAc(b1-2)Man(a1-6)]Man(b1-4)GlcNAc(b1-4)[Fuc(a1-6)]GlcNAc
# Outline: as §1
# [29] = molecular target: Neu5Ac(a2-6)Gal(b1-4)GlcNAc(b1-2)Man(a1-6)[Man(a1-3)]Man(b1-4)GlcNAc(b1-4)GlcNAc
# Outline: as §1
# [30] = molecular target: Neu5Ac(a2-6)Gal(b1-4)GlcNAc(b1-6)GalNAc
# Outline: as §1
# [31] = molecular target: Neu5Ac(a2-8)Neu5Ac(a2-3)Gal(b1-3)GalNAc(b1-4)[Neu5Ac(a2-8)Neu5Ac(a2-3)]Gal(b1-4)Glc
# Outline: as §1
# [32] = molecular target: Neu5Ac(a2-8)Neu5Ac(a2-8)Neu5Ac
# Outline: as §1
binder,measurement,setting,value
B1,glycan array binding signal (z-score),[1],-1.26
same,glycan array binding signal (z-score),[2],-0.382
same,glycan array binding signal (z-score),Fuc(a1-2)Gal(b1-4)GlcNAc,-0.356
same,glycan array binding signal (z-score),[3],0.826
same,glycan array binding signal (z-score),[4],-0.618
same,glycan array binding signal (z-score),[5],5.11
same,glycan array binding signal (z-score),[6],3.67
same,glycan array binding signal (z-score),[7],5.95
same,glycan array binding signal (z-score),[8],3.07
same,glycan array binding signal (z-score),[9],3.58
same,glycan array binding signal (z-score),[10],-0.383
same,glycan array binding signal (z-score),[11],-0.788
same,glycan array binding signal (z-score),Gal(b1-3)GlcNAc(b1-2)Man,-0.186
same,glycan array binding signal (z-score),[12],-0.269
same,glycan array binding signal (z-score),[13],5.68
same,glycan array binding signal (z-score),Gal3S(b1-4)Glc,-0.075
same,glycan array binding signal (z-score),[14],3.37
same,glycan array binding signal (z-score),[15],3.13
same,glycan array binding signal (z-score),[16],-0.323
same,glycan array binding signal (z-score),[17],5.41
same,glycan array binding signal (z-score),[18],-0.433
same,glycan array binding signal (z-score),[19],0.194
same,glycan array binding signal (z-score),[20],0.068
same,glycan array binding signal (z-score),[21],1.61
same,glycan array binding signal (z-score),GlcNAc(b1-6)GalNAc,3.43
same,glycan array binding signal (z-score),Kdn(a2-3)Gal(b1-3)GlcNAc,-0.092
same,glycan array binding signal (z-score),[22],-0.746
same,glycan array binding signal (z-score),Neu5Ac(a2-3)Gal,-0.419
same,glycan array binding signal (z-score),[23],4.59
same,glycan array binding signal (z-score),[24],-0.273
same,glycan array binding signal (z-score),[25],-0.251
same,glycan array binding signal (z-score),Neu5Ac(a2-3)Gal(b1-4)Glc,-0.302
same,glycan array binding signal (z-score),[26],0.105
same,glycan array binding signal (z-score),[27],-0.115
same,glycan array binding signal (z-score),[28],-0.343
same,glycan array binding signal (z-score),[29],-0.516
same,glycan array binding signal (z-score),[30],-0.224
same,glycan array binding signal (z-score),[31],-0.349
same,glycan array binding signal (z-score),[32],-0.221
